Screening data deposited in PubChem BioAssay by Emory University Molecular Libraries Screening Center.
Measles inh – inhibitors of measles virus growth in cells, primary screen, measles RdRp inhibitor project, cell-based, single point, HTS | z-score (no concentration beside the values) | infected Vero cells, GFP fluorescence, 64 h; stronger effect = lower value | 0.1% of 33,000 active; in the data active means z-score below about -3
Starred values were filed as active, the others as inactive. Shown is part of a subset that was picked to be rich in hits.

SMILES	Measles inh
O=C(NCCc1ccccc1)c1ccc2c(c1)[nH]c(=S)n1c3ccccc3nc21	-0.8
CCSc1nc2sc3c(c2c(=O)n1-c1ccccc1)CC(C(C)C)OC3 (stereo not drawn)	0.68
O=C(COC(=O)c1ccc2c(c1)C(=O)N(c1ccccc1Cl)C2=O)c1cccc([N+](=O)[O-])c1	0.75
Cc1ccc(Cn2c(SCC(=O)c3ccc(F)cc3)nc3ccsc3c2=O)cc1	-0.75
O=C(Cn1c(=S)[nH]c2ncccc2c1=O)NC1CC1	1.1
COc1ccc(NC(=O)c2ccc(NS(=O)(=O)c3c(C)noc3C)cc2)cc1OC	0.34
COc1cc2nc(=S)n3[nH]c(C)nc3c2cc1OC	0.26
O=C(NC1CCCCCC1)c1c[nH]c2ccc(S(=O)(=O)N3CCc4ccccc43)cc2c1=O	-3.2*
Cc1nc2sc3c(c2c(=O)[nH]1)CCC3	0.5
COc1cc(C(=O)N2CCc3ccccc32)c([N+](=O)[O-])cc1OC	0.48
Cc1c(NC(=O)c2ccc([N+](=O)[O-])cc2Cl)c(=O)n(-c2ccccc2)n1C	-0.46
COc1ccc(Cl)cc1NS(=O)(=O)c1cnc[nH]1	0.18
COc1cc(-c2nc(Nc3ccc(C)cc3)c3ccccc3n2)cc(OC)c1OC	-0.38
O=S1(=O)N=C(C2CCNCC2)Nc2ccccc21	-0.18
COc1ccccc1OCCCCCCN1CCOCC1	-0.57
CCN1CCN(C(=O)c2cn(CC)c3ccc(S(=O)(=O)N4CCCCC4)cc3c2=O)CC1	0.19
CC(=O)c1ccc(NC(=O)c2ccc(NS(=O)(=O)c3c(C)noc3C)cc2)cc1	-0.94
CCSc1oc(-c2ccc(F)cc2)nc1S(=O)(=O)c1ccc(Br)cc1	0.06
CC1CCCC(C)N1CCNC(=O)CCN1C(=O)COc2ccccc21 (stereo not drawn)	-0.4
Cc1ccccc1C(=O)N1CCC(C(=O)Nc2ccccc2C(F)(F)F)CC1	0.84
CCn1c(COc2ccccc2C)nc2ccccc21	-0.28
CCOC(=O)c1c(C)nsc1NC(C)c1ccccc1 (stereo not drawn)	1.6
CN(CCC#N)C(=O)c1cc2n(n1)C(C(F)(F)F)CC(c1ccc(Cl)cc1)N2 (stereo not drawn)	0.44
CCOC(=O)c1c(NC(=O)c2ccc([N+](=O)[O-])c(C)c2)sc(C(C)=O)c1C	1.3
COC(=O)c1sc(N2C(=O)C(=O)/C(=C(/O)c3ccc(Cl)cc3)C2c2cccc(Oc3ccccc3)c2)nc1C (stereo not drawn)	-1.1
SMILES	Measles inh
O=C(CSc1nc2ccc(NC(=O)c3ccccc3)cc2s1)Nc1ccc(Br)cc1	-2.3
c1ccc(NC2=NC3(CCCCC3)Cc3ccccc32)cc1	-0.73
CCCCCCSc1nnc(-c2ccco2)c(-c2ccco2)n1	-0.77
Cc1ccc(Cl)cc1NC(=O)c1cc(-c2cccs2)nc2ccccc12	-3*
CC1(C)C(=O)N(Cc2ccccc2)c2ccccc2N1C(=O)c1ccc(Br)cc1	-4*
O=C(Nc1cc([N+](=O)[O-])ccc1Cl)c1cc(-c2ccccc2)nc2ccccc12	0.07
O=c1c2c3c(sc2n2c(=S)[nH]nc2n1Cc1ccccc1)CCC3	-0.75
O=C(Nc1ncc([N+](=O)[O-])s1)c1cccc(Br)c1	-0.06
Cc1ccc(-c2nc3ccccc3c(=O)o2)cc1[N+](=O)[O-]	-0.28
CCc1ccccc1NS(=O)(=O)c1ccc2[nH]cc(C(=O)NC3CCCC3)c(=O)c2c1	-0.66
CC(=O)NC(c1ccc(C)cc1)c1cc([N+](=O)[O-])c2cccnc2c1O (stereo not drawn)	-3.4*
CCCCN(CC)S(=O)(=O)c1ccc(F)c(C(=O)Nc2cccc(F)c2)c1	-1
CC1CCc2c(sc3ncn(Cc4ccc(Cl)cc4)c(=O)c23)C1 (stereo not drawn)	-0.99
CN(c1ccc(Br)cc1)S(=O)(=O)c1ccc2c(c1)CCN2C(=O)C1CC1	-1.1
Cc1ccc(NC(=O)C2C3NC(=S)NC2(C)Oc2ccccc23)c(C)c1 (stereo not drawn)	-0.17
O=C(NC1CCSC1=O)c1cccc([N+](=O)[O-])c1 (stereo not drawn)	-0.64
COc1ccc(S(=O)(=O)NCc2ccc3c(c2)OCO3)cc1	0.63
O=c1[nH]c2cc3ccccc3cc2nc1-c1ccccc1NCc1ccccc1	0.22
Cc1ccc(CNC(=O)CSc2nc3ccsc3c(=O)n2Cc2ccccc2F)cc1	-3.9*
COc1ccc(-n2c(-c3cccc([N+](=O)[O-])c3)nc(=S)c3c2CCCC3)cc1	0.5
CC(C)CC(=O)N1CC(=O)Nc2ccc(F)cc2C1c1ccc(F)cc1 (stereo not drawn)	-0.48
Cc1cccc(C(=O)Nc2sc3c(c2C(=O)Nc2ccccc2Cl)CCC3)c1	0.38
Cc1ccccc1OCCn1c(SCC(N)=O)nc2ccccc21	1.5
O=C(c1cc2c(=O)oc3ccccc3c2s1)N(Cc1cccs1)C1CCCC1	0.58
CC1CCC(C(=O)NC(C(=O)Nc2ccc(C(C)C)cc2)C(C)C)CC1 (stereo not drawn)	-0.83
SMILES	Measles inh
CCCCCSc1nc2ccccc2[nH]1	-0.16
Cc1ccc(C2CC(C(F)(F)F)n3nc(C(=O)Nc4ccccc4C)cc3N2)cc1 (stereo not drawn)	-0.73
O=C(NCCc1ccccc1)c1cc(S(=O)(=O)N2CCCCC2)ccc1F	0.24
Nc1cc(Oc2ccc(Cl)cc2)cc(Sc2ccccn2)c1	-0.14
COC(=O)c1ccccc1N1C(=O)C2C3CCC(C3)C2C1=O (stereo not drawn)	-3.7*
COc1ccc(OCC(=O)Nc2cc(C)on2)cc1	-0.61
CCOc1ccc2c(c1)sc1nc(-c3cc4c(ccc5ccccc54)oc3=O)cn12	0.88
Cc1ccc(CN2C(=O)CSc3ccccc32)cc1	-0.43
CCC(C)NC(=O)c1ccc2c(=O)n(Cc3ccc4c(c3)OCO4)c(=S)[nH]c2c1 (stereo not drawn)	-1.9
CCn1cc(C(=O)O)c(=O)c2cc(F)c(N3CCN(S(=O)(=O)c4ccc(OC)cc4)CC3)cc21	-0.26
O=C(COC(=O)c1ccc2c(c1)C(=O)N(c1ccc([N+](=O)[O-])cc1)C2=O)c1ccccc1	0.42
O=C(Nc1c2c(nn1-c1ccc([N+](=O)[O-])cc1)CSC2)c1cccc([N+](=O)[O-])c1	-1.5
CC12CC(NC(=O)N1c1ccc(C(=O)NCCc3ccccc3)cc1)c1ccccc1O2 (stereo not drawn)	-0.7
Cc1cccc(C)c1OCCCCCCN1CCOCC1	-0.51
CCOc1ccc(/C(O)=C2\C(=O)C(=O)N(c3nnc(C)s3)C2c2ccc(C(C)C)cc2)cc1 (stereo not drawn)	1.3
O=c1c(Br)c(N2CCN(c3ccc(C(F)(F)F)cc3[N+](=O)[O-])CC2)cnn1-c1ccccc1	-1.1
COc1ccc(NS(=O)(=O)c2ccc3[nH]c(=O)c(=O)[nH]c3c2)cc1Cl	0.78
CCOC(=O)c1nn(-c2ccc(OC)cc2)c(=O)c2c(NC(=O)c3ccccc3C)scc12	-1.6
COc1ccc(C2CC(c3c(-c4ccccc4)c4cc(Cl)ccc4[nH]c3=O)=NN2C(=O)CCC(=O)O)cc1 (stereo not drawn)	-0.07
CC(C)(C)c1cc(Br)ccc1OCCCN1CCOCC1	-3.3*
O=C1C2C3CCC(C3)C2C(=O)N1c1ccccc1F (stereo not drawn)	-0.46
Cc1ccc(Nc2cc(C)nc(-c3ccccc3)n2)cc1	-3.7*
O=C(NC1CCCCCCC1)C1c2ccccc2C(=O)N1CCCN1CCCCC1 (stereo not drawn)	-0.55
COc1cccc(-n2c(=O)c3c4c(sc3n(Cc3ccc([N+](=O)[O-])cc3)c2=O)CCCC4)c1	-0.73
